Among the test systems are T-47D breast; BT-549 breast; MDA-MB-435 melanoma; SW-620 colon; MCF7 breast; HCT-116 colon; HCC-2998 colon; KM12 colon.
Common to all, as to test: NCI-60 one-dose screen, 48 h (100 = growth as untreated, 0 = no growth, -100 = all killed)
What all share (details): 10 µM unless noted

This is part of a sample that, as a whole, favours compounds with a hit. Of some 83,000 tested, about 20% had one in any assay.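 Cell lines were cultured in 96-well plates, exposed to a single compound concentration, and assessed for percent growth 48 hours later.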 A number with no mark means an inactive call. Active and inactive are the calls of the source. Rule for the calls: active = growth percent below 10; inactive = the rest.

Turning to `CC/C=C\C[C@H](O)C/C=C1/C(=O)C=C[C@@H]1C/C=C\CCCC(=O)N(C)C`, the growth in the test on T-47D breast is 10.7%; with BT-549 breast it was -34.8% (active); in the test with MDA-MB-435 melanoma, -18.1% (active); with SW-620 colon it was -42.4% (active); with MCF7 breast it was 7.79% (active); in the test with HCT-116 colon, -63.4% (active). In addition, the growth in the test on HCC-2998 colon is -90.7% (active).
In the case of `NNc1nc(-c2cccnc2)nc2c1sc(=S)n2-c1ccccc1`, the growth in the test with T-47D breast is 62.9%; in the test on BT-549 breast, 72.7%; in the test on MDA-MB-435 melanoma it was 112%; in the test with SW-620 colon, 102%; in the test with MCF7 breast it was 92.5%; with HCT-116 colon, 76.4%. In the test on HCC-2998 colon, the growth was 108%.
As for `Cn1ccc(=O)c(C(=O)Nc2nsc3ccc([N+](=O)[O-])cc23)c1`, the growth with T-47D breast was 74.6%; with BT-549 breast, 69.8%; in the test with MDA-MB-435 melanoma, 75.6%; in the test with SW-620 colon it was 56.5%; with MCF7 breast, 34.7%; in the test with HCT-116 colon, 56.2%. The growth with HCC-2998 colon was 87%; in the test with KM12 colon, 65.3%.
As for `CCOC(=O)c1c(NC(=O)c2cccc(C(F)(F)F)c2)sc2c(CN(C)C)c(O)ccc12`, the growth is 70.3% in the test with T-47D breast; 96.3% in the test on BT-549 breast; -22.6% (active) in the test with MDA-MB-435 melanoma; -6.39% (active) with SW-620 colon; 26.3% in the test on MCF7 breast; 33.7% in the test with HCT-116 colon. Also, the growth in the test with HCC-2998 colon was -64.2% (active).
Turning to `Cn1ccnc1C(=O)/C=C/c1ccc(C(=O)Nc2ccc(Cl)cc2)cc1`, the growth was 9.37% (active) in the test with T-47D breast; -7.95% (active) with BT-549 breast; 23.8% with MDA-MB-435 melanoma; -46.8% (active) in the test with SW-620 colon; 12.6% in the test with MCF7 breast; -49% (active) in the test on HCT-116 colon. The growth with HCC-2998 colon was -10.1% (active).
For `Oc1c(I)cc(I)cc1CNCc1ccccn1`, the growth was 14.8% with T-47D breast; 36.7% with BT-549 breast; 46.8% in the test on MDA-MB-435 melanoma; 33.2% in the test with SW-620 colon; 28.7% with MCF7 breast; 26.4% in the test with HCT-116 colon. Also, the growth was 49.3% in the test on HCC-2998 colon and 41.1% in the test on KM12 colon.
Regarding `CC(C)=CCC[C@](C)(O)[C@H]1CC[C@]2(C)[C@@H]1CC[C@@H]1[C@@]3(C)C/C(=C/c4ccco4)C(=O)C(C)(C)[C@@H]3CC[C@]12C`, the growth was 97.8% in the test with T-47D breast; 98.1% in the test on BT-549 breast; 97.4% with MDA-MB-435 melanoma; 99.1% with SW-620 colon; 97.2% in the test on MCF7 breast; 97.4% in the test on HCT-116 colon. Further, the growth in the test with HCC-2998 colon was 105%.
For the compound `CN(/C(N)=N/N=C/c1c2ccccc2cc2ccccc12)C1CCCCC1`, the growth in the test with T-47D breast was 30.8%; in the test on BT-549 breast it was 67.7%; in the test with MDA-MB-435 melanoma, 57.5%; in the test with SW-620 colon, 58.6%; in the test on MCF7 breast it was 32.8%; in the test with HCT-116 colon it was 15.9%. Besides, the growth in the test on HCC-2998 colon is -69.9% (active).
For `Cn1cc(C(=O)c2nc(-c3c[nH]c4ccccc34)no2)c2cc(F)ccc21`, the growth in the test with T-47D breast is 37.8%; in the test with BT-549 breast, 48%; with MDA-MB-435 melanoma, -19.1% (active); in the test with SW-620 colon, 23.2%; with MCF7 breast it was 19.2%; in the test on HCT-116 colon it was 19.5%. Further, in the test on HCC-2998 colon, the growth is 73.9%.
As for `C=C(C)[C@@H]1CCC[C@]2(COS(=O)(=O)c3ccc(C)cc3)CC[C@]3(C)[C@@H](CC[C@@H]4[C@@]5(C)CCCNC(C)(C)[C@@H]5CC[C@]43C)[C@@H]12`, the growth in the test on T-47D breast was 59.6%; in the test with BT-549 breast it was 83.7%; in the test with MDA-MB-435 melanoma it was -25.3% (active); with SW-620 colon, -69.4% (active); with MCF7 breast, -32.6% (active); in the test on HCT-116 colon, -82.8% (active). In addition, in the test on HCC-2998 colon, the growth is -75.8% (active).
On to `Cc1c[n+](Cc2ccc3ccccc3c2)cn1Cc1ccc2ccccc2c1`, for which the growth in the test with T-47D breast is -8.03% (active); with BT-549 breast, -2.98% (active); in the test with MDA-MB-435 melanoma it was -20.9% (active); in the test with SW-620 colon, 36.8%; in the test with MCF7 breast it was 18.5%; in the test with HCT-116 colon it was 23.2%. The growth in the test on HCC-2998 colon is 14.8%.
Regarding `COc1cc2ncnc(Nc3ccc(F)c(Cl)c3)c2cc1OCC(=O)N1CCN(c2ccccc2)CC1`, the growth is 77.4% with T-47D breast; 106% with BT-549 breast; 95.6% with MDA-MB-435 melanoma; 101% with SW-620 colon; 90% in the test with MCF7 breast; 67.7% in the test on HCT-116 colon. The growth in the test on HCC-2998 colon is 97.8%.
For the compound `O=CN1N=C(c2cccc(Nc3ccnc4cc(Cl)ccc34)c2)CC1c1ccccc1` (configuration not stated), the growth in the test on T-47D breast is 45.5%; in the test with BT-549 breast, 35.7%; in the test on MDA-MB-435 melanoma, -34.4% (active); with SW-620 colon it was 34.2%; with MCF7 breast, 19.3%; in the test with HCT-116 colon, 7.26% (active). Also, in the test with HCC-2998 colon, the growth was 12.4%.
For the compound `CCCCCCCCCCCCCCCCCCOc1ccccc1CC(=O)OCC[N+](C)(C)C`, the growth with T-47D breast was 28.8%; with BT-549 breast, 46.5%; in the test with MDA-MB-435 melanoma, 31.5%; in the test with SW-620 colon, 23.9%; in the test on MCF7 breast, 34%; in the test with HCT-116 colon, 30.6%. Besides, the results for the growth with HCC-2998 colon and in the test on KM12 colon were 27.9% and -27.4% (active), respectively.
For `Nc1nc2ccc(-c3nc4ccc5[nH]ncc5c4c4c3CCCC4)cc2s1`, the growth in the test on T-47D breast was 110%; in the test with BT-549 breast, 106%; in the test with MDA-MB-435 melanoma it was 111%; in the test with SW-620 colon it was 106%; in the test on MCF7 breast, 97.7%; in the test on HCT-116 colon, 91.8%. In addition, the growth in the test with HCC-2998 colon is 107%.
Regarding `COc1cc(OC)c(/C=C/C(=O)c2c(OC)cccc2OC)c(OC)c1`, the growth is 30.1% with T-47D breast; 7.43% (active) in the test with BT-549 breast; -22% (active) with MDA-MB-435 melanoma; 17.7% with SW-620 colon; 25.1% in the test with MCF7 breast; 9.06% (active) in the test on HCT-116 colon. Besides, in the test with HCC-2998 colon, the growth is 0.761% (active).
On to `O=C(CSc1oc(-c2ccccc2)nc1S(=O)(=O)c1ccccc1)Nc1ccc(F)cc1`, for which the growth in the test with T-47D breast is 69.8%; with BT-549 breast it was 78.4%; with MDA-MB-435 melanoma, 94.8%; with SW-620 colon, 96.5%; in the test with MCF7 breast it was 92.6%; in the test on HCT-116 colon, 52.6%. In addition, in the test with HCC-2998 colon, the growth was 104%.
